Measurements published in PubChem BioAssay (EPA / NIEHS).
Records with an inconclusive call do not appear. Activity calls are given as the source filed them. The calls were made as follows: active = hit-call score of the fitted dose curve at least 0.9, where 1 is the maximum; inconclusive = response in the unintended direction; inactive = score below 0.9.

Tests used:
[1] = molecular target: Retinoic acid receptor alpha (Homo sapiens) (UniProt P10276); experiment: NVS_NR_hRARa_Agonist: NovaScreen (NVS) Nuclear Receptor Binding Assay for human Retinoic Acid Alpha Receptor Agonism (RAR) (AID 2283361)
Method: NVS_NR_hRARa_Agonist is a biochemical, single-readout assay that uses extracted gene-proteins in a cell-free assay. Measurements were taken 2 hours after chemical dosing in a 384-well plate.NVS_NR_hRARa_Agonist is one of one assay component(s) measured or calculated from the NVS_NR_hRARa_Agonist assay. It is designed to make measurements of fluorescent resonance energy transfer, a form of binding reporter, as detected with fluorescent resonance energy transfer signals by Time-Resolved Fluorescence Resonance Energy Transfer (TR-FRET) technology.Data from the assay component NVS_NR_hRARa_Agonist was analyzed into 1 assay endpoint. This assay endpoint, NVS_NR_hRARa_Agonist, was analyzed in the positive analysis fitting direction relative to DMSO as the negative control and baseline of activity. Using a type of binding reporter, gain-of-signal activity can be used to understand changes in the binding as they relate to the gene RARA. Furthermore, this assay endpoint can be referred to as a primary readout, because the performed assay has only produced 1 assay endpoint. To generalize the intended target to other relatable targets, this assay endpoint is annotated to the nuclear receptor intended target family, where the subfamily is non-steroidal. […]

[2] = molecular target: human Adenosine Transporter (Adot), SLC29A1 (gene 2030) (UniProt Q99808); experiment: NVS_TR_hAdoT: NovaScreen (NVS) Transporter Assay for human Adenosine Transporter (Adot) (AID 2283368)
How it was run: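 U937-derived membranes, cell-free radioligand binding, filter scintillation 1 h after dosing. 25 uM duplicate screen; hits (e.g. 30% inhibition) run in concentration-response up to 50 uM; loss of signal versus DMSO.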

Sequence of Retinoic acid receptor alpha (Homo sapiens) (P10276 whole entry, looked up): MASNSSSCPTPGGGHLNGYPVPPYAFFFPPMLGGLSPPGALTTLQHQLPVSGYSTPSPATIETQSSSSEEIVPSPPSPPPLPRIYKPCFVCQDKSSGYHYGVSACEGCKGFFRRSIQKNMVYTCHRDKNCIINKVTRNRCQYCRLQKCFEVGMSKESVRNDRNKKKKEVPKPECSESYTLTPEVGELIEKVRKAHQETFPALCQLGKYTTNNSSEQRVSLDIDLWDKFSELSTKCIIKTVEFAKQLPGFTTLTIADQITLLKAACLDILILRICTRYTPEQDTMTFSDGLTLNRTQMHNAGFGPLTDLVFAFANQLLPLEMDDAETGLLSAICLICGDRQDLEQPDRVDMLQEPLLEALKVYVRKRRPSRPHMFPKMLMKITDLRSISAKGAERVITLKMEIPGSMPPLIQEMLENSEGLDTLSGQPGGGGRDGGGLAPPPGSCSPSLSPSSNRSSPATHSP
Sequence of human Adenosine Transporter (Adot), SLC29A1 (gene 2030) (Q99808 whole entry, looked up): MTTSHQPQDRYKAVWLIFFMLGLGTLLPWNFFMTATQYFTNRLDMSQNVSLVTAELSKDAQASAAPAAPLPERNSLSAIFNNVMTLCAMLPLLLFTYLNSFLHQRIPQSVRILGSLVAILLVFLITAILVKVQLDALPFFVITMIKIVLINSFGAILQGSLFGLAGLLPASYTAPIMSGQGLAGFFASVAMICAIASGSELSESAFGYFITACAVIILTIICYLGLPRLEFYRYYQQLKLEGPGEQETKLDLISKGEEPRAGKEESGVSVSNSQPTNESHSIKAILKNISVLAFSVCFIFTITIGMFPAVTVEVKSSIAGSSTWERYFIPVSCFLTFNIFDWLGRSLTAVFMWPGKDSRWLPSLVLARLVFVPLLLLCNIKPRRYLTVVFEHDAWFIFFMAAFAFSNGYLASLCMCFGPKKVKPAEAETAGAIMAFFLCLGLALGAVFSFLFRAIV

Q: For `Cc1cc(C(=C2C=CC(=Nc3ccc(S(=O)(=O)O)cc3)C=C2)c2ccc(Nc3ccc(S(=O)(=O)O)cc3)cc2)cc(S(=O)(=O)O)c1N`, which AC50 [1] is on record?
A: 17.5 µM (active)

Q: How did the AC50 [1] turn out when `O=C1OC2(c3ccccc31)c1cc(I)c(O)c(I)c1Oc1c2cc(I)c(O)c1I` was run?
A: 19.9 µM (active)

Q: How did the AC50 [2] turn out when `CS(=O)(=O)c1ccc([C@@H](CC2CCCC2)C(=O)Nc2cnccn2)cc1Cl` was run?
A: 25 µM (active)
